# Sampled rows, rich in hits. Any-hit rate of the full collection: about 2.4%.
# CRFR2-BP antag: antagonists of CRF-binding protein/CRF-R2 receptor complex. HEK293 CRF-R2/CRF-BP, CRF-induced calcium fluorescence. inhibition, % at 11.8 µM. 350,000 tested, 0.59% active. AID 588475;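 active = inhibition of the ligand-induced calcium signal above about 50% at the single tested concentration, limit read from the data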
# CRFR2-BP ag: CRF-BP/CRF-R2 complex agonism. HEK293 CRF-R2/CRF-BP, calcium dye fluorescence (FLIPR); percent of saturating CRF peptide response. activation, % at 13.2 µM. 350,000 tested, 0.46% active;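 active = activation of at least 50%, plus an integration ratio under a set limit after plate pattern correction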;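 also: plate controls were neutral control wells without compound for no effect and CRF at EC100 for full effect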
# Cardiac RTF inh: cardiac RTF calcium desensitization; inhibition, % at 7.15 µM; 340,000 tested, 0.12% active; IANBD-labeled cardiac RTF, Ca2+ fluorescence; P19429+P45379; AID 493244;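 active = inhibition above the mean inhibition of all tested compounds plus 3 SD, cut at about 17% in these data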;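 also: assay run at fixed EC70 calcium of 1.6 mM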
# ANO1 block: inhibitors of mouse TMEM16A calcium-activated chloride channel; Q8BHY3; HEK293 TMEM16A/YFP iodide influx fluorescence, ionomycin; normalized B-score (activity score, 25-100; higher = stronger inhibition) at 10 µM; 310,000 tested, 1.2% active; AID 588511;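 active = ratio plate-corrected score three or more library SD toward inhibition, starting fluorescence score within five deviations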;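 also: score derived from kinetic fluorescence span divided by baseline fluorescence per well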
# ANO1 activ: activators or potentiators of mouse TMEM16A chloride channel | 340,000 tested, 0.3% active | B-score at 10 µM | AID 623877 | Q8BHY3 | HEK293 TMEM16A/YFP-H148Q/I152L, iodide quench fluorescence; hits give low values;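 active = fluorescence-ratio B-score plate-corrected deviation score at least 3 library SD below zero, with starting fluorescence score within 5 deviations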;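 also: channel opened by trigger with iodide after compound preincubation; score built on the fluorescence ratio of max minus min over baseline; more negative score means more quench and so TMEM16A activation or potentiation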
# cardiac RTF act: increases calcium sensitivity of human cardiac regulated thin filaments. IANBD-labeled TnC RTF fluorescence at EC20 calcium; 0% EC20 calcium, 100% full calcium. activation, % at 7.2 µM. 340,000 tested, 0.24% active. AID 493008;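 active = activation above the mean over all tested compounds plus 3 SD, cut at about 30% in these data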;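 also: rise in fluorescence read as greater calcium sensitivity of cardiac thin filaments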
# TMEM16A reconf: reconfirmed blocker of mouse TMEM16A calcium-activated chloride channel | shares compounds with ANO1 block | HEK293 TMEM16A/YFP-H148Q, iodide quench fluorescence; ionomycin added to raise cell calcium | inhibition, % at 10 µM | 2,300 tested, 39% active | AID 652189;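 active = mean duplicate percent inhibition, scaled so buffer wells are 0 and the reference blocker 100, over three buffer SD above buffer mean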
# HEK293 Ca mobil: alters calcium mobilization in TMEM16A HEK293 cells, counter-screen. AID 652231. shares compounds with ANO1 block. TMEM16A/YFP HEK293, Fluo4 calcium mobilization. 2,300 tested, 2% active. calcium response (% of ionomycin), % at 10 µM;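 active = duplicate-averaged calcium signal over 20% of the ionomycin maximum, relative to buffer baseline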;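 also: each well's signal is peak minus trough fluorescence divided by its pre-addition baseline; 0% = buffer wells and 100% = ionomycin wells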
# Parental YFP cnt: counter-screen for TMEM16A inhibitors: effect in parental YFP-HEK293 cells | shares compounds with ANO1 block | iodide YFP quench, ionomycin | YFP ratio F(max-min)/F0 at 10 µM | 2,300 tested, under 10 active | AID 652233;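 active = yellow fluorescent protein signal ratio exceeding the buffer control mean by over 5 SD of those controls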;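 also: ratio is mean of duplicate wells from kinetic YFP trace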
# ClC-1 inh: blocks the rat ClC-1 voltage-dependent chloride channel; 2,300 tested, under 10 active; ratio percent, % at 10 µM; AID 652236; shares compounds with ANO1 block; CHO ClC-1-YFP, iodide influx fluorescence quench; iodide control reads 0, buffer control 100;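 active = duplicate-mean ratio percent above the mean of iodide-only control wells, which defines zero, plus 5 of their SD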;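 also: higher percent means stronger block of ClC-1 iodide influx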
# Active calls of the source: *; i = inactive; / = no result given.
SMILES,CRFR2-BP antag,CRFR2-BP ag,Cardiac RTF inh,ANO1 block,ANO1 activ,cardiac RTF act,TMEM16A reconf,HEK293 Ca mobil,Parental YFP cnt,ClC-1 inh
O=C(O)COc1ccccc1/C=C1\SC(=S)N(NC(=O)c2ccccc2O)C1=O,-5,1,-10,i,i,14,i,i,-0.85,19
COc1cc(-c2nnc(SC(C)C(=O)Nc3c(C)n(C)n(-c4ccccc4)c3=O)o2)cc(OC)c1OC (configuration not stated),24,-3,-11,i,i,-3,/,/,/,/
Clc1ccc(-c2nc(N3CCCCC3)nc3ccccc23)cc1,1,0,-3,i,i,1,/,/,/,/
Cc1cc(C)cc(OCc2nnc(SCC(=O)OC(C)C)o2)c1,-15,-4,0,i,i,1,/,/,/,/
O=C(COC(=O)C1=COCCO1)NC1CCCCC1,-4,2,7,i,i,0,/,/,/,/
CN1C(=O)C(C)(C)c2cc(S(=O)(=O)N3CCN(c4ccccc4)CC3)ccc21,13,-1,-6,100*,i,-4,i,i,-1.1,-4
CC(C)Sc1ccccc1C(=O)Nc1ccc2c(c1)n(C)c(=O)n2C,4,0,8,i,i,-3,/,/,/,/
O=C(Nc1ccn(-c2ccccc2)n1)c1ccc(S(=O)(=O)N2CCCCCC2)cc1,-10,2,-4,25*,i,-3,i,i,-1.2,-7
Cc1ccc(Sc2c(CO)c(-c3ccccc3)nn2C)cc1,-9,1,-6,100*,i,-2,28%*,22%*,-1.2,-30
O=C(CSc1ncc(-c2ccccc2)n1-c1ccccc1)NCc1ccco1,33,-1,-9,25*,i,0,i,i,-0.98,-8
N#Cc1ccccc1CN1C(=O)S/C(=C/c2cccn2-c2ccc(C(=O)O)cc2)C1=O,-3,0,3,i,i,3,/,/,/,/
Cc1[nH]n2c(=O)cc(-c3ccc([N+](=O)[O-])cc3)nc2c1-c1ccccc1,48,1,15,i,i,-10,/,/,/,/
CCOC(=O)c1cc2ccccc2n1CCN(CC)CC,-9,74*,-1,25*,i,4,i,i,-1.2,-7
COc1cccc(Oc2cn[nH]c2-c2ccc(OC)cc2O)c1,36,-2,-1,25*,i,-5,20%*,i,-1.3,-13
CCc1ccc(NC(=O)c2cnc(N3CCN(c4ccccn4)CC3)c3ccccc23)cc1,-8,3,/,i,i,/,i,i,-1.2,0
CN(C)S(=O)(=O)c1ccc(N2CCCC2)c(C(=O)Nc2nc3c(ccc4ccccc43)s2)c1,12,7,9,i,i,-18,i,i,-1.4,-11
Cc1nc2ccccc2n1CC(O)COc1ccccc1Cl (configuration not stated),5,0,8,25*,i,0,i,i,-0.99,-13
COc1ccc(CN(C)Cc2nc(Cc3cccc(F)c3)no2)c2cccnc12,17,0,-2,25*,i,-1,i,i,-1.1,-18
CCOc1ccc(CN2CCC(n3nccc3NC(=O)CCCc3ccccc3)CC2)cc1,2,-1,-10,25*,i,-2,i,i,-0.98,-2

# Screening results (PubChem)
